# Read-outs that look alike come from different tables or passages of the source.
# Legend:
# [1] = system: ABL1; design: species or system human, MV4-11 + K-562 + COLO205 + SK-N-BE2 + OVCAR-8; settings: read-out: apparent Kd, compound concentrations: 100 nM and 1000 nM (sheet 'Samples'), n = 1
# [2] = system: ABL2; design: species or system human, MV4-11 + K-562 + COLO205 + SK-N-BE2 + OVCAR-8; settings: read-out: apparent Kd, compound concentrations: 100 nM and 1000 nM (sheet 'Samples'), n = 1
# [3] = system: BCR; design: species or system human, MV4-11 + K-562 + COLO205 + SK-N-BE2 + OVCAR-8; settings: read-out: apparent Kd, compound concentrations: 100 nM and 1000 nM (sheet 'Samples'), n = 1
# [4] = system: FYN; design: species or system human, MV4-11 + K-562 + COLO205 + SK-N-BE2 + OVCAR-8; settings: read-out: apparent Kd, compound concentrations: 100 nM and 1000 nM (sheet 'Samples'), n = 1
# [5] = system: GAK; design: species or system human, MV4-11 + K-562 + COLO205 + SK-N-BE2 + OVCAR-8; settings: read-out: apparent Kd, compound concentrations: 100 nM and 1000 nM (sheet 'Samples'), n = 1
# [6] = system: HCK; design: species or system human, MV4-11 + K-562 + COLO205 + SK-N-BE2 + OVCAR-8; settings: read-out: apparent Kd, compound concentrations: 100 nM and 1000 nM (sheet 'Samples'), n = 1
# [7] = system: LCK; design: species or system human, MV4-11 + K-562 + COLO205 + SK-N-BE2 + OVCAR-8; settings: read-out: apparent Kd, compound concentrations: 100 nM and 1000 nM (sheet 'Samples'), n = 1
# [8] = system: PTK6; design: species or system human, MV4-11 + K-562 + COLO205 + SK-N-BE2 + OVCAR-8; settings: read-out: apparent Kd, compound concentrations: 100 nM and 1000 nM (sheet 'Samples'), n = 1
# [9] = system: RIPK2; design: species or system human, MV4-11 + K-562 + COLO205 + SK-N-BE2 + OVCAR-8; settings: read-out: apparent Kd, compound concentrations: 100 nM and 1000 nM (sheet 'Samples'), n = 1
# [10] = system: RIPK3; design: species or system human, MV4-11 + K-562 + COLO205 + SK-N-BE2 + OVCAR-8; settings: read-out: apparent Kd, compound concentrations: 100 nM and 1000 nM (sheet 'Samples'), n = 1
# [11] = system: TNK1; design: species or system human, MV4-11 + K-562 + COLO205 + SK-N-BE2 + OVCAR-8; settings: read-out: apparent Kd, compound concentrations: 100 nM and 1000 nM (sheet 'Samples'), n = 1
# [12] = system: YES1; design: species or system human, MV4-11 + K-562 + COLO205 + SK-N-BE2 + OVCAR-8; settings: read-out: apparent Kd, compound concentrations: 100 nM and 1000 nM (sheet 'Samples'), n = 1
# [13] = system: AAK1; design: species or system human, MV4-11 + K-562 + COLO205 + SK-N-BE2 + OVCAR-8; settings: read-out: apparent Kd, compound concentrations: 100 nM and 1000 nM (sheet 'Samples'), n = 1
# [14] = biological target: Q6ZSR9 (human, UniProt Q6ZSR9); design: species or system MV4-11 + K-562 + COLO205 + SK-N-BE2 + OVCAR-8; settings: read-out: apparent Kd, compound concentrations: 100 nM and 1000 nM (sheet 'Samples'), n = 1
# Sequence of Q6ZSR9 (Q6ZSR9 whole entry, looked up): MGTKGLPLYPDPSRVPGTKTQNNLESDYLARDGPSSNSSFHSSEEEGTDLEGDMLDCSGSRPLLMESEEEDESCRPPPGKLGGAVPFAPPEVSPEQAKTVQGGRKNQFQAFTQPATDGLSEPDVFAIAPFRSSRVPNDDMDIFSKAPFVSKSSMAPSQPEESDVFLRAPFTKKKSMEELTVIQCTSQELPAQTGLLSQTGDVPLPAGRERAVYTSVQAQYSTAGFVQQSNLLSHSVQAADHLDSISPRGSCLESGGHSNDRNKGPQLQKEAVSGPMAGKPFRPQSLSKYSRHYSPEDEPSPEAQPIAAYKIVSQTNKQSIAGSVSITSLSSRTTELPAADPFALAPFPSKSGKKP
# [15] = system: CLK1; design: species or system human, MV4-11 + K-562 + COLO205 + SK-N-BE2 + OVCAR-8; settings: read-out: apparent Kd, compound concentrations: 100 nM and 1000 nM (sheet 'Samples'), n = 1
# [16] = system: CLK4; design: species or system human, MV4-11 + K-562 + COLO205 + SK-N-BE2 + OVCAR-8; settings: read-out: apparent Kd; compound concentrations: 100 nM and 1000 nM (sheet 'Samples'), CATDS: 0.11834941417905; n = 1
# [17] = system: CSNK2A1;CSNK2A3; design: species or system human, MV4-11 + K-562 + COLO205 + SK-N-BE2 + OVCAR-8; settings: read-out: apparent Kd, compound concentrations: 100 nM and 1000 nM (sheet 'Samples'), n = 1
# [18] = system: CSNK2A2; design: species or system human, MV4-11 + K-562 + COLO205 + SK-N-BE2 + OVCAR-8; settings: read-out: apparent Kd; compound concentrations: 100 nM and 1000 nM (sheet 'Samples'), CATDS: 0.175887275734743; n = 1
# [19] = system: RET; design: species or system human, MV4-11 + K-562 + COLO205 + SK-N-BE2 + OVCAR-8; settings: read-out: apparent Kd; compound concentrations: 100 nM and 1000 nM (sheet 'Samples'), CATDS: 4.15605904174959E-2; n = 1
smiles,measurement,setting,value
CC(C)c1nc(-c2cccc(NS(=O)(=O)c3ccccc3)c2)c(-c2ccnc(Nc3ccc4c(c3)CN(C)CC4)n2)s1 [GSK1649598A],potency estimated from few doses,[1]; CATDS: 2.01463365951845E-2,368 nM
same,potency estimated from few doses,[2]; CATDS: 3.9720351054025098E-2,93.8 nM
same,potency estimated from few doses,[3]; CATDS: 1.4720639450574301E-2,924 nM
same,potency estimated from few doses,[4]; CATDS: 1.9244455455098501E-2,413 nM
same,potency estimated from few doses,[5]; CATDS: 0.115621915519597,19.8 nM
same,potency estimated from few doses,[6]; CATDS: 1.6425065187182699E-2,643 nM
same,potency estimated from few doses,[7]; CATDS: 3.58702015349356E-2,112 nM
same,potency estimated from few doses,[8]; CATDS: 1.42958167275793E-2,1030 nM
same,potency estimated from few doses,[9]; CATDS: 2.88864910940058E-2,167 nM
same,potency estimated from few doses,[10]; CATDS: 1.96372512533491E-2,392 nM
same,potency estimated from few doses,[11]; CATDS: 3.1602555545839801E-2,141 nM
same,potency estimated from few doses,[12]; CATDS: 2.5454428176696801E-2,216 nM
Cc1cccc(Nc2nc(NCCN)ncc2C(N)=O)c1 [GSK1292139B],potency estimated from few doses,[13]; CATDS: 0.21003536001632001,164 nM
same,potency estimated from few doses,[14]; CATDS: 0.320838512301937,88 nM
Cl.Cl.Cl.c1ccc(Oc2ccc(Nc3ccnc4cc(-c5ccc(CN6CCNCC6)o5)ccc34)cc2)nc1.c1ccc(Oc2ccc(Nc3ccnc4cc(-c5ccc(CN6CCNCC6)o5)ccc34)cc2)nc1 [GW567142A],potency estimated from few doses,[1]; CATDS: 0.106160515103876,36.7 nM
same,potency estimated from few doses,[2]; CATDS: 3.7512936282147198E-2,226 nM
same,potency estimated from few doses,[3]; CATDS: 2.8038265853645699E-2,446 nM
same,potency estimated from few doses,[4]; CATDS: 5.8978422577379903E-2,93.1 nM
same,potency estimated from few doses,[6]; CATDS: 9.4879616105776998E-2,43.2 nM
same,potency estimated from few doses,[7]; CATDS: 2.9875488877577801E-2,381 nM
same,potency estimated from few doses,[8]; CATDS: 5.6771173878132498E-2,99.7 nM
same,potency estimated from few doses,[9]; CATDS: 5.5547059533083698E-2,104 nM
same,potency estimated from few doses,[10]; CATDS: 2.6794845522232699E-2,500 nM
same,potency estimated from few doses,[12]; CATDS: 0.102310323687496,38.7 nM
Cc1nn(C)c2cc(N(C)c3ccnc(Nc4cccc(S(N)(=O)=O)c4)n3)ccc12.Cl [GW770220A],potency estimated from few doses,[13]; CATDS: 0.34831040930344798,632 nM
same,potency estimated from few doses,[14]; CATDS: 0.39212964610314199,507 nM
O=C1N=C(NCc2ccccc2)S/C1=C\c1ccc2ncccc2c1 [RO4442080-000],potency estimated from few doses,[13]; CATDS: 8.89289230622759E-2,1380 nM
same,potency estimated from few doses,[15]; CATDS: 0.13842928601840401,521 nM
same,potency estimated from few doses,[16],701 nM
same,potency estimated from few doses,[17]; CATDS: 0.15313565978355501,438 nM
same,potency estimated from few doses,[18],351 nM
same,potency estimated from few doses,[14]; CATDS: 0.110093670656788,815 nM
Cc1ccc(O)cc1Nc1ccnc2ccc(C(C)(C)C)cc12 [GW856805X],potency estimated from few doses,[1]; CATDS: 2.7380804690978401E-2,1400 nM
same,potency estimated from few doses,[2]; CATDS: 3.3299960088100697E-2,317 nM
same,potency estimated from few doses,[3]; CATDS: 4.5684736172067801E-2,79.1 nM
same,potency estimated from few doses,[4]; CATDS: 4.6328072424656697E-2,75.5 nM
same,potency estimated from few doses,[5]; CATDS: 4.7417196878279499E-2,70 nM
same,potency estimated from few doses,[8]; CATDS: 2.9493928233546299E-2,718 nM
same,potency estimated from few doses,[19],111 nM
same,potency estimated from few doses,[9]; CATDS: 0.10546216310876699,11.1 nM
same,potency estimated from few doses,[10]; CATDS: 3.0648006837875299E-2,540 nM
Cc1cc(O)cc(C)c1/C=C/c1cncc(-c2nn[nH]n2)c1.Cl [GW441806A],potency estimated from few doses,[2]; CATDS: 4.9411968087492097E-2,1050 nM
same,potency estimated from few doses,[6]; CATDS: 5.4045361972082297E-2,799 nM
same,potency estimated from few doses,[8]; CATDS: 5.1044813253260601E-2,947 nM
same,potency estimated from few doses,[9]; CATDS: 0.246510095033628,18 nM
same,potency estimated from few doses,[10]; CATDS: 4.07522630784811E-2,2090 nM
COc1cccc(-n2cnc3c(N/N=C/c4ccncc4)ncnc32)c1 [GW813360X],potency estimated from few doses,[1]; CATDS: 0.132287686029187,2030 nM
same,potency estimated from few doses,[2]; CATDS: 0.19344614583088601,869 nM
same,potency estimated from few doses,[3]; CATDS: 0.226928346430948,659 nM
CN(C)Cc1ccc(-c2ccc3c(Nc4ccc(Oc5ccccn5)cc4)ccnc3c2)o1 [GW567148X],potency estimated from few doses,[1]; CATDS: 2.6696820742308999E-2,474 nM
same,potency estimated from few doses,[2]; CATDS: 2.2474655179730001E-2,716 nM
same,potency estimated from few doses,[3]; CATDS: 2.3050499166144999E-2,671 nM
same,potency estimated from few doses,[15]; CATDS: 1.75413407111282E-2,1550 nM
same,potency estimated from few doses,[4]; CATDS: 2.9409133210556101E-2,385 nM
same,potency estimated from few doses,[5]; CATDS: 2.37556853543167E-2,622 nM
same,potency estimated from few doses,[6]; CATDS: 0.14804740289448201,30.7 nM
same,potency estimated from few doses,[7]; CATDS: 3.1046843535100802E-2,345 nM
same,potency estimated from few doses,[8]; CATDS: 5.2806540733476098E-2,134 nM
same,potency estimated from few doses,[9]; CATDS: 9.2431358445575804E-2,57.7 nM
same,potency estimated from few doses,[10]; CATDS: 2.29584105489756E-2,678 nM
same,potency estimated from few doses,[11]; CATDS: 3.2421651582332497E-2,316 nM
same,potency estimated from few doses,[12]; CATDS: 6.4400674253028201E-2,97.8 nM
O=S(=O)(CCOCc1ccc(-c2ccc3ncnc(Nc4ccc(OCc5cccc(F)c5)c(Cl)c4)c3c2)o1)c1ccccc1 [GW615311X],potency estimated from few doses,[17]; CATDS: 2.30931474147829E-2,2130 nM
same,potency estimated from few doses,[4]; CATDS: 3.12916843215739E-2,1080 nM

# From paper PMC11062922 (Nature Chemical Biology, 2023)
